Test results as given in PubChem BioAssay (NCI).
Compounds without any hit were thinned out: in the full panel of roughly 83,000, 20% have a hit.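 Results are percent growth after 48 hours of single-concentration exposure. 100 means growth as in untreated cells, lower positive values show inhibition; negative values down to -100 show cell death.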 Calls of active or inactive are those of the source. How the source made its calls: active means growth percent below 10; inactive means the rest.

tested on: HL-60(TB) leukemia; experiment: NCI-60 one-dose screen, 48 h (100 = growth as untreated, 0 = no growth, -100 = all killed); conditions: 10 µM unless noted

SMILES	growth
Cc1ccc(N=Nc2c(N)nn3c(-c4cc5ccccc5oc4=O)ccnc23)cc1	36.4% (inactive)
N#Cc1ccc(-c2nn(-c3ccc(C(=O)O)cc3)cc2CNc2cccc(Br)c2)cc1	47% (inactive)
COc1cccc(-c2c(C#N)c(-c3ccc(Cl)cc3)nc3n[nH]c(-c4ccc(Cl)cc4)c23)c1	7.69% (active)
Cc1c(C(=O)NNC(=O)Nc2ccc(Cl)cc2)nnn1-c1ccc(Br)cc1	103% (inactive)
O=c1oc2ccccc2cc1-c1csc(N2N=C(c3ccccc3)CC2c2ccc(N3CCOCC3)cc2)n1 (stereo not drawn)	96.5% (inactive)
CCN(CC)CCOc1ccc(Nc2ncc3cc(-c4ccc(O)c(C#N)c4)c(=O)n(C)c3n2)cc1	87.6% (inactive)
Cc1ccc(C(=O)Nc2ccc(-n3ccnc3)c(C(F)(F)F)c2)cc1C#Cc1cnc2cccnn12	-19.6% (active)
N=C1N=C(SCc2nc3ccccc3[nH]2)NC(=O)/C1=C/c1ccc(Cl)cc1	102% (inactive)
COc1c(F)ccc(C(=O)Nc2ccc3nc(NC(=O)C4CCCN(S(=O)(=O)c5cccc(Cl)c5)C4)sc3c2)c1F (stereo not drawn)	76.8% (inactive)
O=C(NN1C(=O)/C(=C/C=C/c2ccc([N+](=O)[O-])o2)SC1=S)c1ccccc1O	-0.846% (active)
Cn1cc(/C=N/Nc2cccc(Cl)n2)c2ccccc21	56.6% (inactive)
Cc1ccc(F)cc1N/C=c1\s/c(=C(\C#N)C(=O)Nc2ccccc2)n(-c2ccccc2)c1=O	111% (inactive)
CN1C(=O)N(C)C2SC(N/N=C/c3ccccc3)=NC21 (stereo not drawn)	8.73% (active)
